# Assay outcomes from PubChem BioAssay.
# Hits are enriched below; roughly 3.5% of the tested compounds scored in any of these assays.
# GPR151 activ = activates the human receptor GPR151. 650,000 compounds, 1% hits. activation, % at 11.2 µM. PathHunter beta-arrestin GPR151 cells, luminescence. Q8TDV0; in the data active = activation above about 4.9%;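 note: 0% = median of compound wells and 100% = cells with positive control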
# MITF primary = human MITF inhibition, primary screen | AlphaScreen MITF homodimerization, bead proximity signal | AID 1259374 | 650,000 compounds, 0.91% hits | inhibition, % at 2.6 µM; in the data active = inhibition above about 50%;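 note: 0% = vehicle wells with protein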
# TEAD-YAP inh = TEAD-YAP interaction inhibition; HEK-TIYL cells, TEAD-Gal4/YAP UAS-luciferase luminescence; inhibition, % at 9.12 µM; 640,000 compounds, 1.4% hits; AID 1259422; in the data active = inhibition above about 32%;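 note: 0% = median of test compound wells and 100% = reference inhibitor wells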
# FBW7 activator = human FBW7 E3 ligase activation, primary screen | 650,000 compounds, 0.13% hits | Q969H0 | AlphaScreen FBW7–phospho-cyclin E peptide binding, activator screen | normalized activity (activation), % at 26.1 µM; in the data active = normalized activity above about 1.9%;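 note: purified mutant Fbw7 with reduced substrate affinity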
# An asterisk follows results filed as active.
SMILES,GPR151 activ,MITF primary,TEAD-YAP inh,FBW7 activator
Cc1csc(NC(=O)CSc2nnc(-c3ccccc3O)n2-c2ccccc2)n1,-0.5,-1.1,56.6*,-0.3
COc1ccc(-c2nnc3n2N=C(c2ccc(O)c(O)c2)CS3)cc1,-0.4,3.2,50.4*,-0.3
CC/C(C)=N\NC(=O)c1ccc(N)cc1,0.7,7.4,-25.2,0.0
Cc1nn(C)c(C)c1-c1cc(NCCc2ccc(O)cc2)nc(N)n1,2.6,10.0,37.0*,-0.1
CCOc1ccc(/C=C2\SC(N3CCOCC3)=NC2=O)cc1,-0.4,7.9,8.0,2.3*
Cc1c(C(=O)N/N=C/c2cccc(OC(=O)N3CCOCC3)c2)nnn1-c1nonc1N,0.5,-16.8,6.9,0.1
Cn1ncc2c(N3CCN(Cc4ccc5c(c4)OCO5)CC3)ncnc21,0.6,5.6,2.4,0.8
Cn1c(=O)[nH]c(=O)c2c1ncn2CC(=O)NN,-0.7,5.2,-5.7,2.4*
COc1ccc(-c2csc(-c3c(C)nc4sccn34)n2)c(OC)c1,-1.5,0.7,1.9,0.2
Oc1c(C=Nc2ccccc2)sc2ccccc12,-1.3,-0.5,5.1,0.1
CCOC(=O)Cc1csc(NC(=O)COc2ccccc2C(C)C)n1,-0.5,4.8,7.0,0.0
O=C(CSc1nncs1)Nc1ccc(OCc2ccccc2)cc1,3.6,-14.9,-21.9,11.6*
O=C(CSc1nnc(-c2ccccn2)n1-c1ccccc1Cl)Nc1nccs1,-0.1,-1.6,58.9*,0.0
COc1ccc(C(=O)N[C@H](C(=O)OCC(=O)Nc2sccc2C(N)=O)C(C)C)cc1,3.3,7.5,16.4,0.1
CCOC(=O)CC1(c2ccc(C)cc2)C(=O)c2ccccc2C1=O,-0.9,4.4,-7.9,0.1
COc1ccc(O)c(/C=N/NC(=O)c2cncc(Br)c2)c1,-0.1,-41.3,81.0*,-0.1
CCC(=O)/C=C/n1c(=S)oc2ccccc21,1.0,-12.3,54.7*,-0.2
CC1=C(C)/C(=N\S(=O)(=O)c2ccc(C)cc2)C=C(N(C)C)C1=O,0.5,83.7*,4.2,-0.2
O=C(NCc1ncc(C(F)(F)F)cc1Cl)c1cn2ccsc2n1,-0.8,25.1,1.8,2.0*
CN(C)c1ccc(N=Cc2c[nH]c3ccccc23)cc1,-0.7,11.4,68.3*,-0.8
COC(=O)c1ccc2c(=O)n(CCc3ccc(OC)c(OC)c3)c(SCC(=O)N3CCN(c4ccccc4OC)CC3)nc2c1,0.8,-10.5,-3.0,0.1
CCN1CCN(CCOc2ccc(C(=O)c3ccccc3)cc2)CC1,-1.5,41.3,-3.4,0.0
O=C(/C=C/Nc1ccc(Br)cc1F)c1ccccc1,-2.1,-2.7,83.7*,0.1
NC1CCN(Cc2cccc(F)c2)CC1,-0.2,-13.3,-2.2,-0.1
COc1ccccc1C(=O)NCCn1cc(SCC(=O)Nc2ccc(Br)cc2)c2ccccc21,-0.3,8.4,5.3,2.0*
SMILES,GPR151 activ,MITF primary,TEAD-YAP inh,FBW7 activator
NC(=O)C(C(=O)/C=C/c1ccc(Cl)cc1)=C1SCCS1,2.7,-17.9,44.3*,-0.2
COc1ccc(-c2n[nH]c(=S)n2/N=C/C=C/c2ccco2)cc1OC,-0.5,38.4,0.9,0.0
c1ccc2c(c1)CC(c1nc3ccc(-c4ccncc4)cc3[nH]1)CCO2 (stereo unspecified),0.3,-12.4,41.4*,0.2
COC(=O)c1cn(NC(=O)c2ccccn2)c(=O)c2ccccc12,-1.2,100.4*,62.1*,-0.1
COc1cccc(/C=N/Nc2ncnc3nc[nH]c23)c1,-3.2,8.4,47.5*,-0.2
O=C(Nc1nc(-c2cccs2)cs1)c1ccncc1,-1.0,12.0,35.3*,-0.1
O=C(CN1C(=O)C2C3CCC(C3)C2C1=O)Nc1ccc(-c2ccccc2)cc1 (stereo unspecified),-0.6,0.7,1.2,-0.2
COCCn1c(C)cc(/C=N/n2c(-c3cccc(Cl)c3)n[nH]c2=S)c1C,-1.5,12.8,9.2,-0.1
CCOC(=O)C1CCN(Cc2cc(Cl)c3cccnc3c2O)CC1,-0.6,43.0,72.2*,-0.3
c1cc(-c2ccnc(Nc3ccc(-n4cnnc4)cc3)n2)cc(N2CCOCC2)c1,0.7,6.2,44.6*,-0.1
COc1ccc(Cl)cc1NC(=O)c1cc(S(=O)(=O)N2CCCCC2)ccc1F,1.5,-3.0,6.9,-0.1
CC(C)(C)c1ccc(NC(=O)Nc2ccccc2[N+](=O)[O-])cc1,-1.1,11.0,62.2*,-0.4
COc1ccc(S(=O)(=O)N2CCC(C)CC2)cc1OC,-1.7,12.2,-3.8,0.1
Cc1ccnc(NC(c2cccc(O)c2)c2ccc3ccc(C)nc3c2O)c1 (stereo unspecified),-0.4,4.9,13.5,-0.1
